66 compounds from the antibiotic and cytotoxicity screens of Wong et al. (2023) can be followed below.

SMILES strings stand for the structures. About 1,500 (3.8%) of roughly 39,000 compounds were called active. The entries come from a sample that favours actives as a whole.

In the assay the test system is HSkMC (human skeletal muscle cells). Nature of the assay: cytotoxicity call (relative viability < 0.9). Particulars: 10 µM.
Regarding `Nc1ccc2c(c1)nc(CO)n2CCO`, the cytotoxicity call was “inactive”.

As to `COc1cc2c(NC3CCN(C(C)C)CC3)nc(N3CCC(F)(F)CC3)nc2cc1OCCCN1CCCC1`, the cytotoxicity call was “active”.

On to `[N-]=[N+]=NCCOCCNC(=O)CCCOc1ccc(CS(=O)c2nnc(-c3ccc(F)cc3)o2)nc1` (stereo unspecified), for which the cytotoxicity call is “active”.

As for `CC12CCC3c4ccc(O)cc4CCC3C1CCC2O` (stereo unspecified), the cytotoxicity call is “inactive”.

With `C[C@H](CO)N1C[C@H](C)[C@H](CN(C)Cc2ccc(C(F)(F)F)cc2)OCCCC[C@H](C)Oc2ccc(NC(=O)Nc3ccc(F)cc3)cc2C1=O`, the cytotoxicity call is “inactive”.

On to `Oc1ccc(O)cc1`, for which the cytotoxicity call is “inactive”.

With `C[C@@H]1CN([C@H](C)CO)S(=O)(=O)c2ccc(-c3ccc(C(=O)N(C)C)cc3)cc2O[C@@H]1CN(C)C(=O)C1CC1`, the cytotoxicity call is “inactive”.

For `Cn1cnc(CCNC(=O)C[C@H]2CC[C@@H]3[C@H](COC[C@H](O)CN3C(=O)Nc3ccc(Cl)cc3)O2)c1`, the cytotoxicity call is “inactive”.

Take `C[C@@H]1CN([C@@H](C)CO)C(=O)c2cc(NS(=O)(=O)c3cn(C)cn3)ccc2O[C@H]1CN(C)Cc1ccc(C(=O)O)cc1`: the cytotoxicity call is “inactive”.

`C[C@@H]1CN([C@H](C)CO)C(=O)c2cc(NC(=O)Nc3ccccc3)ccc2O[C@@H]1CN(C)Cc1ccc(C(F)(F)F)cc1`: the cytotoxicity call was “active”.

For the compound `C[C@@H]1CN([C@@H](C)CO)C(=O)c2cc(NC(=O)CCC(F)(F)F)ccc2O[C@@H](C)CCCCO[C@H]1CN(C)C(=O)Nc1cccc2ccccc12`, the cytotoxicity call was “active”.

Consider `C[C@@H]1CCCCO[C@@H](CN(C)Cc2ccc3c(c2)OCO3)[C@H](C)CN([C@H](C)CO)C(=O)c2cc(NC(=O)Nc3ccc4c(c3)OCO4)ccc2O1`, for which the cytotoxicity call was “inactive”.

`C[C@@H]1CN([C@H](C)CO)C(=O)c2cc(Br)cnc2O[C@@H]1CN(C)S(=O)(=O)c1ccccc1`: the cytotoxicity call is “inactive”.

With `CC(C)NC(=O)Nc1cccc2c1O[C@@H](CN(C)S(=O)(=O)c1cccs1)[C@@H](C)CN([C@@H](C)CO)C2=O`, the cytotoxicity call is “inactive”.

As for `C[C@@H]1CN([C@H](C)CO)C(=O)c2cc(NC(=O)c3ccccc3)ccc2O[C@@H](C)CCCCO[C@H]1CN(C)Cc1ccc(Cl)c(Cl)c1`, the cytotoxicity call was “inactive”.

As to `C[C@H](CO)N1C[C@H](C)[C@@H](CN(C)Cc2ccc(Oc3ccccc3)cc2)Oc2ccc(NC(=O)Nc3ccc(F)cc3)cc2C1=O`, the cytotoxicity call was “inactive”.

Turning to `C[C@H]1CN([C@@H](C)CO)C(=O)Cc2cc(NC(=O)CCC(F)(F)F)ccc2O[C@H]1CN(C)Cc1ccc(-c2ccccc2)cc1`, the cytotoxicity call was “inactive”.

Turning to `C[C@@H]1CN([C@H](C)CO)C(=O)c2cccc(NC(=O)c3nc4ccccc4s3)c2O[C@@H]1CN(C)C(=O)Nc1cccc2ccccc12`, the cytotoxicity call is “inactive”.

`O=C1NCc2ccccc21`: the cytotoxicity call was “inactive”.

Take `C[C@H]1CN([C@@H](C)CO)C(=O)Cc2cc(NC(=O)Nc3ccc4c(c3)OCO4)ccc2O[C@H]1CN(C)Cc1ccc(C(F)(F)F)cc1`: the cytotoxicity call was “inactive”.

On to `C[C@@H]1CN([C@H](C)CO)C(=O)Cc2cc(NC(=O)NC3CCCCC3)ccc2O[C@H]1CN(C)Cc1ccc(Cl)c(Cl)c1`, for which the cytotoxicity call was “active”.

`Cc1ccc(S[C@]2(C(=O)NC(C)C)CC(=O)N(Cc3ccccc3C(F)(F)F)[C@@H]2c2ccc(CO)cc2)cc1`: the cytotoxicity call is “inactive”.

Regarding `COc1ccc(S(=O)(=O)Nc2ccc3c(c2)CC(=O)N([C@@H](C)CO)C[C@H](C)[C@H](CN(C)Cc2ccc(-c4ccccc4)cc2)O3)cc1`, the cytotoxicity call was “active”.

Turning to `OC[C@H]1CC[C@@H]2O[C@H](CCc3ccc(C#CCc4ccccc4)cc3)[C@@H](n3cc(-c4ccccc4)nn3)C[C@@H]2O1`, the cytotoxicity call is “inactive”.

Consider `C[C@H]1CN([C@@H](C)CO)C(=O)Cc2cc(NC(=O)C3CCCCC3)ccc2O[C@H]1CN(C)Cc1ccc(Oc2ccccc2)cc1`, for which the cytotoxicity call was “active”.

`Cc1ccccc1-c1ccc2c(c1)O[C@H](CN(C)C(=O)Nc1ccc(C(F)(F)F)cc1)[C@H](C)CN([C@@H](C)CO)S2(=O)=O`: the cytotoxicity call is “inactive”.

`C[C@@H]1CCCCO[C@@H](CN(C)C(=O)Nc2cccc3ccccc23)[C@@H](C)CN([C@H](C)CO)C(=O)c2cc(NS(=O)(=O)c3cn(C)cn3)ccc2O1`: the cytotoxicity call is “inactive”.

As for `C[C@@H]1CCCCO[C@@H](CN(C)Cc2ccc(Cl)c(Cl)c2)[C@H](C)CN([C@H](C)CO)C(=O)c2cc(NC(=O)Cc3ccccc3)ccc2O1`, the cytotoxicity call is “active”.

Take `C[C@H]1CN([C@@H](C)CO)C(=O)Cc2cc(NC(=O)Nc3cccc(C(F)(F)F)c3)ccc2O[C@H]1CN(C)S(=O)(=O)c1ccc(Cl)cc1`: the cytotoxicity call is “active”.

With `COc1cc(CO)c(CC(=O)NN)cc1OC`, the cytotoxicity call is “inactive”.

With `C[C@H](O)C(=O)Nc1c(I)c(C(=O)NC(CO)CO)c(I)c(C(=O)NC(CO)CO)c1I`, the cytotoxicity call is “inactive”.

Turning to `CNC(=O)C[C@@H]1CC[C@H]2[C@@H](COC[C@@H](O)CN2C(=O)c2ccc3c(c2)OCO3)O1`, the cytotoxicity call was “inactive”.

For the compound `CO[C@@H]1CN(C)C(=O)c2ccc(NS(=O)(=O)CC(F)(F)F)cc2OC[C@@H](C)N(Cc2nccs2)C[C@@H]1C`, the cytotoxicity call is “inactive”.

As for `O=C(C[C@@H]1C[C@@H]2c3cc(NC(=O)C4CCOCC4)ccc3O[C@@H]2[C@H](CO)O1)NCCN1CCCCC1`, the cytotoxicity call is “inactive”.

For `Cc1ccc(S(=O)(=O)Nc2ccc3c(c2)C(=O)N([C@H](C)CO)C[C@H](C)[C@H](CN(C)S(=O)(=O)c2ccccc2)O3)cc1`, the cytotoxicity call was “inactive”.

`COC(=O)C1(C)CCCC2(C)c3ccc(O)c(C(C)C)c3CCC12` (stereo unspecified): the cytotoxicity call is “active”.

Consider `C[C@@H]1CN([C@H](C)CO)C(=O)Cc2cc(NC(=O)Cc3cn(C)c4ccccc34)ccc2O[C@@H]1CN(C)Cc1ccc(-c2ccccc2)cc1`, for which the cytotoxicity call is “inactive”.

As to `Cn1nnc2c(N3CCC(O)CC3)ncnc21`, the cytotoxicity call was “inactive”.

For `Cc1ccc(S(=O)(=O)Nc2ccc3c(c2)C(=O)N([C@H](C)CO)C[C@H](C)[C@@H](CN(C)S(=O)(=O)c2ccc(F)cc2)OCCCC[C@H](C)O3)cc1`, the cytotoxicity call was “active”.

Regarding `C[C@H](CO)N1C[C@H](C)[C@H](CN(C)Cc2ccc(C(=O)O)cc2)Oc2ccc(NC(=O)c3ccncc3)cc2C1=O`, the cytotoxicity call was “inactive”.

As for `C[C@@H]1CN([C@H](C)CO)C(=O)Cc2cc(NC(=O)Nc3ccc(C(F)(F)F)cc3)ccc2O[C@H]1CN(C)S(C)(=O)=O`, the cytotoxicity call is “inactive”.

For `C[C@@H]1CCCCO[C@H](CN(C)C(=O)Nc2ccc(F)cc2)[C@H](C)CN([C@@H](C)CO)C(=O)c2cc(NC(=O)NC3CCCCC3)ccc2O1`, the cytotoxicity call is “inactive”.

Turning to `C[C@H]1CN([C@@H](C)CO)C(=O)Cc2cc(NS(C)(=O)=O)ccc2O[C@H]1CN(C)S(C)(=O)=O`, the cytotoxicity call was “inactive”.

Regarding `C[C@H]1CN([C@@H](C)CO)C(=O)c2cc(NS(C)(=O)=O)ccc2O[C@H]1CN(C)Cc1ccc2c(c1)OCO2`, the cytotoxicity call is “inactive”.

As for `C[C@H]1CN([C@@H](C)CO)C(=O)Cc2cc(NC(=O)Nc3ccc(C(F)(F)F)cc3)ccc2O[C@@H]1CN(C)C(=O)Nc1ccc(C(F)(F)F)cc1`, the cytotoxicity call was “inactive”.

Regarding `C[C@H]1CN([C@@H](C)CO)C(=O)c2cccc(NC(=O)Nc3ccc4c(c3)OCO4)c2O[C@@H]1CN(C)Cc1ccc(C(F)(F)F)cc1`, the cytotoxicity call was “inactive”.

`C[C@H](CO)N1C[C@H](C)[C@@H](CN(C)C(=O)Nc2cccc3ccccc23)OCCCC[C@H](C)Oc2ccc(NC(=O)Nc3ccc(F)cc3)cc2C1=O`: the cytotoxicity call was “inactive”.

Turning to `Cc1c2oc3c(C)ccc(C(=O)N[C@@H]4C(=O)N[C@@H](C(C)C)C(=O)N5CCC[C@H]5C(=O)N(C)CC(=O)N(C)[C@@H](C(C)C)C(=O)O[C@@H]4C)c3nc-2c(C(=O)N[C@@H]2C(=O)N[C@@H](C(C)C)C(=O)N3CCC[C@H]3C(=O)N(C)CC(=O)N(C)[C@@H](C(C)C)C(=O)O[C@@H]2C)c(N)c1=O`, the cytotoxicity call was “inactive”.

Take `C[C@H]1CN([C@@H](C)CO)C(=O)c2cc(NC(=O)Cc3cn(C)c4ccccc34)ccc2O[C@@H]1CN(C)C(=O)Nc1cccc2ccccc12`: the cytotoxicity call was “inactive”.

Turning to `C[C@H](CO)N1C[C@H](C)[C@H](CN(C)Cc2ccc(C(=O)Nc3ccccc3N)cc2)Oc2ccc(NC(=O)Cc3cn(C)c4ccccc34)cc2C1=O`, the cytotoxicity call is “inactive”.

On to `C[C@H]1CN([C@@H](C)CO)C(=O)c2cc(NS(=O)(=O)c3ccc(Cl)cc3)ccc2O[C@@H]1CN(C)Cc1ccc(C(F)(F)F)cc1`, for which the cytotoxicity call was “active”.

Regarding `OC[C@H]1CC[C@@H]2O[C@H](CCc3ccc(C#Cc4ccccc4)cc3)[C@@H](n3cc(-c4ccccc4)nn3)C[C@@H]2O1`, the cytotoxicity call is “inactive”.

Take `CO[C@@H]1CN(C)C(=O)c2ccc(NS(=O)(=O)CC(F)(F)F)cc2OC[C@H](C)N(Cc2cccnc2)C[C@H]1C`: the cytotoxicity call was “inactive”.

As for `C[C@H]1CN([C@@H](C)CO)C(=O)c2cc(NC(=O)CCN3CCOCC3)ccc2O[C@H]1CN(C)S(=O)(=O)c1ccc(F)cc1`, the cytotoxicity call is “inactive”.

Take `O=C(C[C@@H]1CC=CCC[C@H](Cc2ccc(F)cc2)C(=O)OC[C@@H](Cc2c[nH]c3ccccc23)NC1=O)N[C@@H](CO)Cc1ccccc1`: the cytotoxicity call was “inactive”.

For the compound `C[C@@H]1CN([C@H](C)CO)C(=O)c2cc(NC(=O)Nc3ccc(C(F)(F)F)cc3)ccc2O[C@H]1CN(C)Cc1ccc(Cl)c(Cl)c1`, the cytotoxicity call was “active”.

In the case of `C[C@@H]1CN([C@@H](C)CO)C(=O)c2c(c3ccccc3n2C)-c2ccccc2CO[C@H]1CN(C)S(=O)(=O)c1cn(C)cn1`, the cytotoxicity call is “inactive”.

With `C[C@@H]1CN([C@H](C)CO)C(=O)c2cc(NC(=O)Nc3cccc4ccccc34)ccc2O[C@@H]1CN(C)Cc1ccc2c(c1)OCO2`, the cytotoxicity call was “inactive”.

In the case of `COc1ccc(CN(C)C[C@@H]2Oc3c(NC(=O)c4cc(C)nn4C)cccc3C(=O)N([C@H](C)CO)C[C@H]2C)cc1`, the cytotoxicity call was “inactive”.

`N#Cc1ccc(Oc2ccccn2)cc1`: the cytotoxicity call is “inactive”.

For the compound `O=S(=O)(c1c[nH]c2ncccc12)N1CC(S(=O)(=O)N2CCOCC2)C1`, the cytotoxicity call is “inactive”.

`Cc1ccc(S(=O)(=O)N(C)C[C@@H]2Oc3ccc(NC(=O)Nc4ccc(C(F)(F)F)cc4)cc3CC(=O)N([C@@H](C)CO)C[C@H]2C)cc1`: the cytotoxicity call is “active”.

Take `CCS(=O)(=O)N[C@H]1C=C[C@@H](CC(=O)NCc2ccc(Cl)cc2)O[C@@H]1CO`: the cytotoxicity call is “inactive”.

As for `Cc1noc(C)c1NC(=O)Nc1ccc2c(c1)C(=O)N([C@@H](C)CO)C[C@@H](C)[C@H](CN(C)C(=O)Nc1cccc3ccccc13)OCCCC[C@H](C)O2`, the cytotoxicity call is “inactive”.

For `C[C@@H]1CCCCO[C@@H](CN(C)S(=O)(=O)c2cccs2)[C@H](C)CN([C@@H](C)CO)C(=O)c2cc(NC(=O)CCC(F)(F)F)ccc2O1`, the cytotoxicity call is “inactive”.

Turning to `C=CC[C@@H](CC(=O)N(CCO)Cc1ccccc1)C(=O)NC[C@H](OC(=O)[C@@H](CC=C)Cc1ccc(F)cc1)c1ccccc1`, the cytotoxicity call was “active”.
